Experimental findings from PubChem BioAssay (NCATS) are described below.

Structures are written as SMILES. Inconclusive results are not listed. Activity calls are given as the source filed them. Unless noted, calls come from the whole dose curve.

Test [1] deals with Glucocorticoid receptor (Homo sapiens) (UniProt P04150). Description: qHTS assay for small molecule antagonists of glucocorticoid receptor signaling (AID 588533; active = well fitted inhibition curve with a large enough effect in the signal ratio, with a control signal flat, not every such curve was filed as active; the % refers to the signal ratio;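 note: cells stimulated with 2 nM dexamethasone as agonist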; note: potency is the fitted concentration of half-maximal effect). In a few lines:
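Antagonist-mode qHTS: compound titrations added to GRE-bla HeLa cells, then dexamethasone 2 nM final; 18 h, 37 C. CCF4 FRET fluorescence normalized to dexamethasone and DMSO; IC50 from Hill fit.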

Test [2] in a line: qHTS assay for small molecule antagonists of peroxisome proliferator-activated receptor delta signaling (AID 588535; active = well fitted inhibition curve with a large enough effect in the signal ratio, with a control signal flat, not every such curve was filed as active; the % refers to the signal ratio;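 for max response: cells co-treated with a PPAR-delta agonist as stimulator during compound exposure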). As to conditions: HEK293T PPARd-UAS-bla, beta-lactamase FRET ratio, 18 h; 460 nm channel. In a few lines:
(§1)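 Cells were seeded at 4000 per well in assay medium containing 2% charcoal/dextran FBS and held 5 hrs at 37 C. Compounds were then added for 18 hrs. CCF4 substrate was applied for 2 hrs at room temperature before fluorescence reading.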

In test [3] the target is Peroxisome proliferator-activated receptor delta (Homo sapiens) (UniProt Q03181). The test is described as above. In a few lines:
as §1

Test [4] concerns the target Peroxisome proliferator-activated receptor gamma (Homo sapiens) (UniProt P37231). Briefly: qHTS assay for small molecule agonists of peroxisome proliferator-activated receptor gamma signaling (AID 588536; active = well fitted curve in the direction sought with a large enough effect in the signal ratio, with a control signal flat, not every such curve was filed as active; the % refers to the signal ratio;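 note: 0% = DMSO basal wells and 100% = rosiglitazone at 2 µM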). In a few lines:
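Ratiometric blue/green fluorescence (405 nm excitation; 460 and 530 nm emission) from CCF4-loaded HEK293 reporter cells serves as signal. Exposure to test compounds lasts 16 h at 37 C in medium containing 1% charcoal/dextran-treated serum.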
For orientation: qHTS replaces the single test concentration by a dilution series.

Test [5] addresses Vitamin D3 receptor (Homo sapiens) (UniProt P11473). Briefly: qHTS assay for small molecule antagonists of vitamin D receptor signaling (AID 588541).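 Note: receptor activated by calcitriol during compound treatment; series mostly up to about 77 µM; % is set by controls: 0 for no effect and ±100 for the full control effect.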 An excerpt:
NIH Chemical Genomics Center [NCGC]
U.S. Environmental Protection Agency [EPA]
National Institutes of Environmental Health Sciences [NIEHS]
National Toxicology Program [NTP]
The Vitamin D receptor (VDR) is a member of nuclear hormone receptor superfamily and it plays a critical role in calcium homeostasis and bone metabolism. It plays a role in inducing cell differentiation, inhibiting cell growth and in thrombogenicity. So, VDR that mediates these effects represents a pharmacological target in prevention and treatment of hyperproliferative malignancies, such as cancer and psoriasis, cardiovascular, immunological, inflammatory and renal diseases etc.
NCGC Assay Protocol Summary
Using a beta-lactamase reporter-gene under control of Vitamin D receptor (VDR) response element, a cell-based assay [GeneBLAzer (VDR -UAS-bla assay developed by Invitrogen] was used to measure VDR ligands signaling. GeneBLAzer VDR -UAS-bla HEK293T cells were used with assay medium containing 2% charcoal-stripped FBS. The assay was performed in clear bottom black Greiner 1536-well plates. Library compounds were measured for their ability to inhibit the reporter gene activity. Compounds were screened in a titration series in 1536-well format. The fluorescence intensity (405 nm excitation, 460/530 nm emission) was measured using an EnVision plate reader. Data was normalized relative to 1-alpha,25-Dihydroxy vitaminD3 control (50 nM, 100%) and DMSO only wells (basal, 0%). Concentration-response titration points for each compound were fitted to the Hill equation yielding concentrations of half-maximal inhibition (IC50) and maximal response (efficacy) values.
qHTS protocol for VDR beta-lactamase assay in antagonist mode
[Step] [Parameter] [Value] [Description]
1. Reagent; 5 uL; 2000 cells/well
2. Incubation; 37 C for 5 hrs
4. Controls (DMSO); 23 nL,
5. Agonist (Stimulator); 1uL; 1-alpha,25-Dihydroxy vitaminD3 at 50 nM and 3 nM final concentrations
6. Incubation; 37 C for 16 hrs
7. Detection reagent; 1 uL of CCF4-dye
8. Incubation; RT for 2 hrs
9. Detection; Fluorescence; Envision plate reader

For test [6] the target is unchanged. Briefly: qHTS assay for small molecule agonists of vitamin D receptor signaling (AID 588543).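 Note: 0% = DMSO basal and 100% = reference agonist control.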 In a few lines: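 Agonist-mode beta-lactamase reporter: HEK293T VDR-UAS-bla cells in charcoal-stripped 2% FBS, compound series 16 h 37 C, CCF4 2 h RT. EC50 from Hill fit, scaled against DMSO and 50 nM calcitriol control.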
Test [7] is described as follows: qHTS assay for small molecule agonists of retinoid X receptor alpha signaling (AID 588544). As to conditions: HEK293T RXRa-UAS-bla, beta-lactamase reporter, 18 h; 530 nm emission.
In test [8] the target is Retinoic acid receptor RXR-alpha (Homo sapiens) (UniProt P19793). Described as above.
Chain of Retinoic acid receptor RXR-alpha (Homo sapiens) (P19793 whole entry, looked up): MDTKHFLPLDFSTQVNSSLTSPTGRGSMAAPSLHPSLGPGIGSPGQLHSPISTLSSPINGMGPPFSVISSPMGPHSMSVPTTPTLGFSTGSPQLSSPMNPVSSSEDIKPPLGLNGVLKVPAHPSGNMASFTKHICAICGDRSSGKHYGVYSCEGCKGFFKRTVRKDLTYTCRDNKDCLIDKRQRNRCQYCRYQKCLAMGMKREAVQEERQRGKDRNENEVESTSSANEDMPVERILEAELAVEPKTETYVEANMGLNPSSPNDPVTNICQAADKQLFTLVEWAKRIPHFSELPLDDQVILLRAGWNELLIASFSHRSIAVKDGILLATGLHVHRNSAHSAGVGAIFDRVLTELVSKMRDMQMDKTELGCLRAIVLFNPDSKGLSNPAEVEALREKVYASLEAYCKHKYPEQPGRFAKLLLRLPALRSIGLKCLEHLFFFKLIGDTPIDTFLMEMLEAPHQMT
Test [9] has as its target Thyroid hormone receptor beta (Homo sapiens) (UniProt P10828). Briefly: qHTS assay for small molecule agonists of thyroid hormone receptor beta signaling (AID 588545). A digest of the protocol:
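In this cell-based screen, titrated compounds act on HEK 293 cells held in medium with 2% charcoal/dextran FBS, NEAA and pyruvate for 18 hrs at 37 C. Responses are expressed relative to T3 (10 nM) as 100% and basal DMSO as 0%.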

Test [10] addresses Peroxisome proliferator-activated receptor gamma (Homo sapiens) (UniProt P37231). Briefly: qHTS assay for small molecule antagonists of peroxisome proliferator-activated receptor gamma signaling (AID 588537; active = well fitted inhibition curve with a large enough effect in the signal ratio, with a control signal flat, not every such curve was filed as active; the % refers to the signal ratio;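 note: reporter cells co-stimulated with 50 nM rosiglitazone agonist during compound treatment; % of control where 0% means no effect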). In a few lines: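 Step one: plate 3000 HEK293 UAS-bla cells per well in medium with 1% stripped serum and hold 6-6.5 h at 37 C. Step two: add compound and 50 nM agonist for 16 h. Step three: CCF4 loading, fluorescence read.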

Chain of Glucocorticoid receptor (Homo sapiens) (P04150 whole entry, looked up): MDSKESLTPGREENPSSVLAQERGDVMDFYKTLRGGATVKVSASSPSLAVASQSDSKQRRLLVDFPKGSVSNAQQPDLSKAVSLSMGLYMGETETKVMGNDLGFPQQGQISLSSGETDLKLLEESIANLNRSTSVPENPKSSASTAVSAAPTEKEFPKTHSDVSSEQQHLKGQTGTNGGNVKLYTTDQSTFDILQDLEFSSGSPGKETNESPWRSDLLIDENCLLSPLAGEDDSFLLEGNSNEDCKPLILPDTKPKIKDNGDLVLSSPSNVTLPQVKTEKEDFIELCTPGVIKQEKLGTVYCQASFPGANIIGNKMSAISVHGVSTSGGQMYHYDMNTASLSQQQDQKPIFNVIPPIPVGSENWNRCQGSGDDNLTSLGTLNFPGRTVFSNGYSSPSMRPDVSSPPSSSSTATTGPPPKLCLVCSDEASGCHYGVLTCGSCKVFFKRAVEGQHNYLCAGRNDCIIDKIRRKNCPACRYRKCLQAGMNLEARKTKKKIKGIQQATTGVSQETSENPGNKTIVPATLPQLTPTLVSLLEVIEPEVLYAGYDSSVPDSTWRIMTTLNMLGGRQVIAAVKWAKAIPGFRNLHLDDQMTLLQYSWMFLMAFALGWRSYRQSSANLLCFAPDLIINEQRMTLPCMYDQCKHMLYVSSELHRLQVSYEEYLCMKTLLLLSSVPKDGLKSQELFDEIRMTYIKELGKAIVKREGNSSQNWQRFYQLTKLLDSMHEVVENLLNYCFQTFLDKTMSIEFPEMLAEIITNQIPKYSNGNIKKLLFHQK
Chain of Vitamin D3 receptor (Homo sapiens) (P11473 whole entry, looked up): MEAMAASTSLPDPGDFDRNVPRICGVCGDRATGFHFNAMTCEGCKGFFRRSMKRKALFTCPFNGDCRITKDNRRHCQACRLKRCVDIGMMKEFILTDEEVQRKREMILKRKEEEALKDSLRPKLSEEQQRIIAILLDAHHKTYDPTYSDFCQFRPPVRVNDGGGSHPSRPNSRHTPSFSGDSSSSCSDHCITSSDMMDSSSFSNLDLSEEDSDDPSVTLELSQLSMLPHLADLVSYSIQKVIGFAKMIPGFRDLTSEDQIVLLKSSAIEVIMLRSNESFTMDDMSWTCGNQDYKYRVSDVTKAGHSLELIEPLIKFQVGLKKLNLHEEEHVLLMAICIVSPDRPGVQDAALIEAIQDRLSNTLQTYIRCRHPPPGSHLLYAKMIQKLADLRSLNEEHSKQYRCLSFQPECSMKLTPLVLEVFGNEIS
Chain of Thyroid hormone receptor beta (Homo sapiens) (P10828 whole entry, looked up): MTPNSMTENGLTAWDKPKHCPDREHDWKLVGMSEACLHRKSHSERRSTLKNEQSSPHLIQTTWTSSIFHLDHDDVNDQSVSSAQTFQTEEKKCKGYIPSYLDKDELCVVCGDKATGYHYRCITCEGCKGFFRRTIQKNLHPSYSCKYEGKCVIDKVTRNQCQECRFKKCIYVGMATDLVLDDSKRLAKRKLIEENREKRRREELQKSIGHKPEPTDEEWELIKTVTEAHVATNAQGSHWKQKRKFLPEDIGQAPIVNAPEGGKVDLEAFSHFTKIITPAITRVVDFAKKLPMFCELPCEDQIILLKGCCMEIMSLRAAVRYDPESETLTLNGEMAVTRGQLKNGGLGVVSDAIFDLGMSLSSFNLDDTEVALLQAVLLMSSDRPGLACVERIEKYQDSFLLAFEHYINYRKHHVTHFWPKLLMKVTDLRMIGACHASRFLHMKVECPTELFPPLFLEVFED
Chain of Peroxisome proliferator-activated receptor gamma (Homo sapiens) (P37231 whole entry, looked up): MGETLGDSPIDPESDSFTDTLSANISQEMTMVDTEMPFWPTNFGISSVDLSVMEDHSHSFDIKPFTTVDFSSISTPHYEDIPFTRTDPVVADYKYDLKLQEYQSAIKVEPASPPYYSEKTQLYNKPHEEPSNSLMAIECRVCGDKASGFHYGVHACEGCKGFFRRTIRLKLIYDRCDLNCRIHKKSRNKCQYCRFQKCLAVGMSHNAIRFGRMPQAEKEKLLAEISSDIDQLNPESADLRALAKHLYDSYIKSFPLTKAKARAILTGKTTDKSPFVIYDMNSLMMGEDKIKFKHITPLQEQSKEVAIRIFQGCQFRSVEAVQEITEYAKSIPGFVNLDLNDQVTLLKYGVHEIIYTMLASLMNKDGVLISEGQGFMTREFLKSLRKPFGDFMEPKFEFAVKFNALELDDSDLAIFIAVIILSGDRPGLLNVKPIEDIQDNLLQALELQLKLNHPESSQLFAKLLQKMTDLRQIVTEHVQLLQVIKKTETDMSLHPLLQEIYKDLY
Chain of Peroxisome proliferator-activated receptor delta (Homo sapiens) (Q03181 whole entry, looked up): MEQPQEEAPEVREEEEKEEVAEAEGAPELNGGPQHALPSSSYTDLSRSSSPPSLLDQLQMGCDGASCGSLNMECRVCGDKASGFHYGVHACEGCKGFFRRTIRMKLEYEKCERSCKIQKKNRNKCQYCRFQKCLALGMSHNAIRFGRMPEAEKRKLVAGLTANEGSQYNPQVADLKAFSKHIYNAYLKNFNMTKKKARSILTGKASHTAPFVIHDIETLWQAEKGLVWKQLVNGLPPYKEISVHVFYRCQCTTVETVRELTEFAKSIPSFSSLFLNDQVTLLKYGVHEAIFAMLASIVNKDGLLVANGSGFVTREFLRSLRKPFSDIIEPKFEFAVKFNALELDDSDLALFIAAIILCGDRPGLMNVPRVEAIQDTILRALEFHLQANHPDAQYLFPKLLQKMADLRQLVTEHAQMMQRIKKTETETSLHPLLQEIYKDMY

On to `C[C@]12CC[C@@H]3c4ccc(O)cc4CC[C@H]3[C@H]1CC[C@H]2O`, for which the Potency in test [1] is 15.8 µM (active). The figures for the max response in [2] and in test [7] were -15.7% and 14%, respectively. In addition, the result in test [3], in test [4], in test [5], in [6], in test [8] and in [9] was inactive.

On to `Cc1cc(O)c2c(c1)C(=O)c1cccc(O)c1C2=O`, for which the Potency entry in test [1] was “inactive”. For the same compound, the max response was -38.7% in test [2] and 0.103% in test [7]. Besides, the call in [3], in [4], in [10], in [5], in [6] and in [8] was inactive.

Take `OC[C@@H](O)[C@@H](O)[C@H](O)[C@@H](O)CO`: the compound was called inactive in test [4], in [5], in test [6], in test [8] and in [9]. Further, in test [7], the max response is -9.11%.

For the compound `CC(C=CC1=C(C)CCCC1(C)C)=CC=CC(C)=CC(=O)Nc1ccc(O)cc1`, the compound was called inactive in [6] and in test [9].

In the case of `O=C1c2cccc(O)c2C(=O)c2c(O)cc(CO)cc21`, in test [1], the Potency result was “inactive”. In addition, the compound was called inactive in test [10], in test [5], in [6], in [8] and in [9]. In addition, the max response in [7] was 11.8%.
